Inconclusive results are not listed. Values without a mark were called inactive. Active and inactive are the calls of the source. Unless noted, calls follow the shape of the dose curve; as a rule, active = well fitted cell-killing curve with a large enough effect in the repeat runs; inconclusive = weak or mixed curves, or effect the other way; inactive = no such curve, though single readings can be large or run the other way.
assay: qHTS assay to identify small molecule antagonists of the peroxisome proliferator-activated receptor gamma (PPARg) signaling pathway - cell viability counter screen (AID 743194); conditions: PPARg-bla HEK293H viability, CellTiter-Glo luminescence, 17 h, co-treated with 50 nM rosiglitazone; series mostly up to 62.6 µM; activity change, negative = cytotoxicity: at the top concentration; also: nearly all actives have a fitted effect of over 55% in size
In short: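 Viability was measured as CellTiter-Glo luminescence in GeneBLAzer PPARg UAS-bla HEK293H cells. These cells had been exposed 17 h at 37 C to compounds together with rosiglitazone at 50 nM final, with the beta-lactamase readout taken in the same wells.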
% is scaled to controls: 0 for no effect and ±100 for the full control effect.

SMILES | activity change, negative = cytotoxicity
N#Cc1cc(NC(=O)C(=O)O)c(Cl)c(NC(=O)C(=O)O)c1 | 16.5%
CC(C)CC(O)Cc1ccccc1 (configuration not stated) | 4.11%
CC(=O)O[C@@H]1CC2C3CCc4cc(OC(=O)c5ccccc5)ccc4C3CCC2(C)[C@H]1OC(C)=O (some centres not stated) | 16.5%
CC(=O)/C=C/C=C1/C2CCC(C2)C1(C)C (configuration not stated) | 7.86%
CCCc1ncc(C(=O)O)s1 | 2.42%
CC(=O)c1ccc(O)c(C(N)=O)c1 | -0.527%
O=C(O)Cc1ccccc1Oc1ccc(Cl)cc1Cl | 11.9%
COc1ccccc1N1CCN(CC(O)COc2cc(OC)c(OC)c(OC)c2)CC1 (configuration not stated) | 7.02%
Cc1cc(N)no1 | -16.2% [at 81.1 µM]
CC(CN1CC(=O)NC(=O)C1)N1CC(=O)NC(=O)C1 (configuration not stated) | -0.317%
CC(C)(C)NCC(O)COc1cccc2c1CCC(=O)N2 (configuration not stated) | -1.1%
CCN(CC)CC(=O)Oc1ccc(NC(C)=O)cc1 | 23.8%
CN(C)CCc1c[nH]c2ccc(C[C@H]3COC(=O)N3)cc12 | 2.68%
COc1cc(S(N)(=O)=O)cc(C(=O)O)c1OC | 15.1%
CCC(C)(C)C | 15.3% [at 81.1 µM]
C[C@@H]1CCC[C@H](C)N1CCCC(O)(c1ccccc1)c1ccccn1 (some centres not stated) | 2.74%
COC(=O)/C=C(\C)CCC=C(C)C | 0.56%
Cc1nnc(C(=O)NC(C)(C)c2nc(C(=O)NCc3ccc(F)cc3)c(O)c(=O)n2C)o1 | 4.03%

SMILES | activity change, negative = cytotoxicity
CO/N=C(\C(=O)O)c1csc(NC(=O)CCl)n1 | 21.2%
CC(C)(C)c1ccc(C(=O)CCCCl)cc1 | 14.3%
CC(=O)OCC(=O)[C@@]1(O)CC[C@H]2[C@@H]3CCC4=CC(=O)C=C[C@]4(C)[C@H]3[C@@H](O)C[C@@]21C | 8.8%
Cc1cc(=O)oc2cc(O[C@@H]3SC[C@@H](O)[C@H](O)[C@H]3O)ccc12 | -22.4%
CCOC(=O)CN1CCCC1=O | -24%
Cc1cc2c(cc1CC(=O)c1sccc1S(=O)(=O)Nc1onc(C)c1Cl)OCO2 | -21.2%
CCCCC(O)/C=C(C)/C=C/C=C/C(=O)N1CCCC1=O (configuration not stated) | 0.5%
Clc1ccc2c(c1)Nc1ccccc1S2 | -3.12%
NNC(=O)CCCCC(=O)NN | 7.13%
Cc1ccc(O)c(C(=O)c2ccccc2)c1 | -0.399% [at 81.1 µM]
N#CC1(N)CCCCC1 | 3.46% [at 81.1 µM]
CC(C)C(=O)Nc1cccc(C2CN3CCSC3=N2)c1 (configuration not stated) | 13%
O=C1CCCc2c(O)cccc21 | 3.89%
C=CC(=O)OCCOCCOCC | -7.25%
COC(=O)c1cc(Cl)c(NC(C)=O)cc1OC | 7.01%
COC(=O)c1ccc(NC(C)=O)cc1OC | -7.31%
CNC(=O)c1c(I)c(NC(C)=O)c(I)c(C(=O)O)c1I | 14.9%
O=C1CC2(CCCC2)CC(=O)N1CCNCC1COc2ccccc2O1 (configuration not stated) | 11.5%

assay: qHTS assay for small molecule agonists of the antioxidant response element (ARE) signaling pathway (AID 743202; active = well fitted activation curve with a large enough effect in the signal ratio in the repeat runs, not every such curve was filed as active; the % refers to the signal ratio; also: potency is read from the fitted curve at half-maximal effect); conditions: HepG2 ARE-bla reporter, beta-lactamase FRET, 16 h; series mostly up to 73.3 µM; activation: at the top concentration
In short: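 Quantitative high-throughput format in HepG2 cells bearing an integrated ARE-beta-lactamase reporter. Compound exposure lasted 16 h at 37 C, and fluorescence was read 2 h after adding LiveBLAzer B/G substrate at room temperature.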

SMILES | activation | Potency
N#Cc1cc(NC(=O)C(=O)O)c(Cl)c(NC(=O)C(=O)O)c1 | 0.462% | 
CC(C)CC(O)Cc1ccccc1 (configuration not stated) | -13.3% | 
CC(=O)O[C@@H]1CC2C3CCc4cc(OC(=O)c5ccccc5)ccc4C3CCC2(C)[C@H]1OC(C)=O (some centres not stated) | 6.62% | 
CC(=O)/C=C/C=C1/C2CCC(C2)C1(C)C (configuration not stated) | 3.42% | 
CCCc1ncc(C(=O)O)s1 | 0.0477% | 
CC(=O)c1ccc(O)c(C(N)=O)c1 | -5.73% | 
CC(C)(C)NCC(O)COc1cccc2c1CCC(=O)N2 (configuration not stated) | 2.83% | 
CCN(CC)CC(=O)Oc1ccc(NC(C)=O)cc1 | -2.43% | 
CN(C)CCc1c[nH]c2ccc(C[C@H]3COC(=O)N3)cc12 | -0.238% | 
COc1cc(S(N)(=O)=O)cc(C(=O)O)c1OC | 7.31% | 
CCC(C)(C)C | 2.18% [at 94.8 µM] | 
C[C@@H]1CCC[C@H](C)N1CCCC(O)(c1ccccc1)c1ccccn1 (some centres not stated) | -9.02% | 
CO/N=C(\C(=O)O)c1csc(NC(=O)CCl)n1 |  | 13.3 µM (active)
CC(C)(C)c1ccc(C(=O)CCCCl)cc1 | -1.45% | 
CC(=O)OCC(=O)[C@@]1(O)CC[C@H]2[C@@H]3CCC4=CC(=O)C=C[C@]4(C)[C@H]3[C@@H](O)C[C@@]21C | -7.43% | 
Cc1cc(=O)oc2cc(O[C@@H]3SC[C@@H](O)[C@H](O)[C@H]3O)ccc12 | -3.38% | 
CCOC(=O)CN1CCCC1=O | 1.92% | 
CCCCC(O)/C=C(C)/C=C/C=C/C(=O)N1CCCC1=O (configuration not stated) | 7.16% | 
Clc1ccc2c(c1)Nc1ccccc1S2 |  | 29.8 µM (active)
NNC(=O)CCCCC(=O)NN | -14.6% | 
Cc1ccc(O)c(C(=O)c2ccccc2)c1 | 10.1% [at 94.8 µM] | 
N#CC1(N)CCCCC1 | -1.52% [at 94.8 µM] | 
CCc1ccc(CC)cc1 | -0.529% [at 94.8 µM] | 
COC(=O)c1cc(Cl)c(NC(C)=O)cc1OC | -4.75% | 
COC(=O)c1ccc(NC(C)=O)cc1OC | -13.3% | 
CNC(=O)c1c(I)c(NC(C)=O)c(I)c(C(=O)O)c1I | 10.4% | 
O=C1CC2(CCCC2)CC(=O)N1CCNCC1COc2ccccc2O1 (configuration not stated) | 13% | 

assay: qHTS assay for small molecule agonists of the antioxidant response element (ARE) signaling pathway - cell viability counter screen (AID 743203; calls by dose curve; also: nearly all actives have a fitted effect of over 55% in size); conditions: ARE-bla HepG2 viability, CellTiter-Glo luminescence, 16 h; series mostly up to 73.3 µM; viability change, negative = cytotoxic: at the top concentration
In short: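 Compounds in DMSO were pinned onto ARE-bla HepG2 cells plated 5 hrs earlier at 2,000 cells/well. Sixteen hours later at 37C/5% CO2, CellTiter-Glo was added and luminescence measured after 30 min at room temperature.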

SMILES | viability change, negative = cytotoxic
N#Cc1cc(NC(=O)C(=O)O)c(Cl)c(NC(=O)C(=O)O)c1 | 5.63%
CC(C)CC(O)Cc1ccccc1 (configuration not stated) | -22.5%
CC(=O)O[C@@H]1CC2C3CCc4cc(OC(=O)c5ccccc5)ccc4C3CCC2(C)[C@H]1OC(C)=O (some centres not stated) | -13.6%
CC(=O)/C=C/C=C1/C2CCC(C2)C1(C)C (configuration not stated) | -4.21%
CCCc1ncc(C(=O)O)s1 | 6.73%
CC(=O)c1ccc(O)c(C(N)=O)c1 | 6.75%
O=C(O)Cc1ccccc1Oc1ccc(Cl)cc1Cl | 4.64%
CC(CN1CC(=O)NC(=O)C1)N1CC(=O)NC(=O)C1 (configuration not stated) | -1.01%
CC(C)(C)NCC(O)COc1cccc2c1CCC(=O)N2 (configuration not stated) | -4.34%
CCN(CC)CC(=O)Oc1ccc(NC(C)=O)cc1 | 0.196%
COc1cc(S(N)(=O)=O)cc(C(=O)O)c1OC | 9.27%
C[C@@H]1CCC[C@H](C)N1CCCC(O)(c1ccccc1)c1ccccn1 (some centres not stated) | -5.3%
Cc1nnc(C(=O)NC(C)(C)c2nc(C(=O)NCc3ccc(F)cc3)c(O)c(=O)n2C)o1 | -7.2%
CO/N=C(\C(=O)O)c1csc(NC(=O)CCl)n1 | 6.02%
CC(C)(C)c1ccc(C(=O)CCCCl)cc1 | -0.706%
CC(=O)OCC(=O)[C@@]1(O)CC[C@H]2[C@@H]3CCC4=CC(=O)C=C[C@]4(C)[C@H]3[C@@H](O)C[C@@]21C | 6.55%
CCOC(=O)CN1CCCC1=O | 1.38%
Cc1cc2c(cc1CC(=O)c1sccc1S(=O)(=O)Nc1onc(C)c1Cl)OCO2 | 3.16%
CCCCC(O)/C=C(C)/C=C/C=C/C(=O)N1CCCC1=O (configuration not stated) | 7.28%
NNC(=O)CCCCC(=O)NN | 2.22%
Cc1ccc(O)c(C(=O)c2ccccc2)c1 | -7.23% [at 94.8 µM]
N#CC1(N)CCCCC1 | -2.55% [at 94.8 µM]
CCc1ccc(CC)cc1 | -0.505% [at 94.8 µM]
CCO[Si](CC(C)C)(OCC)OCC | -22.2%
O=C1CCCc2c(O)cccc21 | -7.91%
C=CC(=O)OCCOCCOCC | 4.43%
COC(=O)c1cc(Cl)c(NC(C)=O)cc1OC | 5.12%
COC(=O)c1ccc(NC(C)=O)cc1OC | -5.58%
CNC(=O)c1c(I)c(NC(C)=O)c(I)c(C(=O)O)c1I | 5.85%

From PubChem BioAssay (Tox21)
